Our source for the corrected activity, negative = more killing and z-score values is PubChem BioAssay AID1508625 (Wald Lab, School of Medicine, Case Western Reserve …, 2021).

A short description of the test: enhancers of NK cell killing of ovarian tumor cells, primary screen, imaging, OVCAR3, primary NK cells, calcein-AM imaging (AID 1508625).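 Further: compound given to NK cells 16 h before adding targets at 1.5 to 1 ratio.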 Particulars: OVCAR3 lysis by primary NK cells, at 5 µM; z-score: measured here: robust Z-score, single-point normalisation.

Regarding `O=C(Nc1ccccc1C(=O)Nc1ccc(Br)cn1)c1ccccc1`, the corrected activity, negative = more killing is -6.2% and the z-score was -2.34.
In the case of `Cc1ccc(C(=O)N2C(=O)C(c3ccccc3)Oc3ccccc32)cc1` (configuration not stated), the corrected activity, negative = more killing is -10.8% and the z-score was -3.35.
For the compound `CCOc1ccc(N2CC(C(=O)Nc3cc(C)ccn3)CC2=O)cc1` (configuration not stated), the corrected activity, negative = more killing is -3.29% and the z-score was -1.23.
Regarding `c1ccc(OCCCc2nc(-c3ccccn3)no2)cc1`, the corrected activity, negative = more killing is -2.46% and the z-score is -1.37.
In the case of `CC(C(=O)NCCC1=CCCCC1)c1ccc([N+](=O)[O-])cc1` (configuration not stated), the corrected activity, negative = more killing was -0.521% and the z-score was -0.29.
Regarding `COc1ccc(C(=O)N2N=C(C(C)C)CC2(O)C(F)(F)F)cc1OC` (configuration not stated), the corrected activity, negative = more killing is -4.89% and the z-score is -1.46.
For the compound `O=C(COc1ccc(Cl)cc1)N1CCN(C(=O)c2ccccc2F)CC1`, the corrected activity, negative = more killing was -1.94% and the z-score is -0.865.
Taken in the same sequence, the figures for `O=C(C=Cc1ccc([N+](=O)[O-])cc1)NC(=S)NN1CCOCC1` were -5.28% and -1.68.
Take `CCSc1nnc(NC(=O)CSc2nc3c(c(=O)n2-c2ccccc2OC)SCC3)s1`: the corrected activity, negative = more killing was -4.89% and the z-score was -1.22.
Taken in the same sequence, the figures for `CCOC(=O)c1ccc(NC(=O)CCc2ccccc2)cc1` were -3.6% and -1.15.
The matching figures for `COc1ccc(-c2csc(Nc3ncccn3)n2)cc1OC`: -2.57% and -1.15.
With `O=C1c2ccccc2C(=O)N1CCCCCCN1CCN(c2cccc(Cl)c2)CC1`, the corrected activity, negative = more killing was -4.02% and the z-score was -0.848.
Taken in the same sequence, the figures for `NC(=O)c1ccccc1NC(=O)c1ccc(-c2cccc(Cl)c2)o1` were -6.51% and -1.94.
The matching figures for `CCOc1ccc2nc(NC(=O)CCC(=O)OCC(F)(F)F)sc2c1`: -3.74% and -1.41.
Turning to `O=C(Cn1cnc2ccccc2c1=O)NCCC(=O)N1CCOCC1`, the corrected activity, negative = more killing was -5.47% and the z-score was -1.74.
Turning to `CCC(=O)Nc1ccc(Cl)c(NC(=O)COc2ccc(Br)cc2)c1`, the corrected activity, negative = more killing was -0.00546% and the z-score was -0.00304.
